Test results reported in PubChem BioAssay (NCI).
Compounds without any hit were thinned out: in the full panel of roughly 79,000, 15% have a hit. Activity calls are given as the source filed them. Cut-off read from the data, not from the text of the source: active = growth inhibition above about 70%; inactive = the rest.

How the values were obtained:
[1] = NCI Yeast Anticancer Drug Screen. Data for the rad52 strain (AID 147);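 note: 0% = growth of vehicle-treated control cultures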; details: S. cerevisiae rad52 mutant growth inhibition, hits give high values
Method in brief: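 Genetically altered yeast (DNA damage repair defect) treated with compound; inhibition calculated relative to vehicle.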

[2] = NCI Yeast Anticancer Drug Screen. Data for the wt1 strain (AID 149);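 note: 0% = growth of vehicle-treated wt1 cultures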; details: S. cerevisiae wt1 strain (SPY 50644) growth inhibition, hits give high values
Method in brief: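 Yeast wt1 strain exposed to compounds; growth inhibition measured relative to vehicle-treated controls.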

[3] = NCI Yeast Anticancer Drug Screen. Data for the rad50EPP+ strain (AID 151);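 note: 0% = growth of vehicle-treated control cultures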; details: S. cerevisiae rad50 mutant strain, hits give high values
Method in brief: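 Strain rad50EPP+; compound exposure; % growth inhibition vs vehicle.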

[4] = NCI Yeast Anticancer Drug Screen. Data for the mgt1 strain (AID 153); details: S. cerevisiae mgt1 mutant growth inhibition, hits give high values
Method in brief: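 Read-out: yeast growth inhibition vs vehicle control. Strain mgt1, drawn from a panel altered in DNA damage repair or cell cycle control.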

[5] = NCI Yeast Anticancer Drug Screen. Data for the rad50 strain (AID 155);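 note: 0% = growth of vehicle-only cultures of the same strain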; details: S. cerevisiae rad50 strain growth inhibition, hits give high values
Method in brief: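 Yeast carrying a defined DNA repair defect were exposed to test compounds, and growth was compared with vehicle-treated controls to give percent inhibition.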

[6] = NCI Yeast Anticancer Drug Screen. Data for the mec2-1 strain (AID 157); details: S. cerevisiae mec2-1 strain, hits give high values
Method in brief: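 Cells of the genetically defined mec2-1 yeast strain are incubated with test compound. Inhibition of growth is calculated against vehicle-treated controls.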

[7] = NCI Yeast Anticancer Drug Screen. Data for the rad14 strain (AID 159);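 note: 0% = growth of vehicle-treated control cultures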; details: S. cerevisiae rad14 strain growth inhibition, hits give high values
Method in brief: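 Yeast cells carrying a defined DNA-repair defect were exposed to compounds, and growth inhibition was calculated relative to vehicle-treated control cultures.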

[8] = NCI Yeast Anticancer Drug Screen. Data for the sgs1 mgt1 strain (AID 161);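 note: 0% = growth of cultures given vehicle only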; details: S. cerevisiae sgs1 mgt1 strain, hits give high values
Method in brief: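 Read-out: growth inhibition vs vehicle controls. Cells: mutant yeast strain deficient in DNA damage repair.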

[9] = NCI Yeast Anticancer Drug Screen. Data for the CLN2oe strain (AID 163);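 note: 0% = growth of vehicle-only control cultures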; details: S. cerevisiae CLN2oe strain, hits give high values
Method in brief: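 Strain altered in cell-cycle control, incubated with compound; growth compared to solvent-treated controls.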

[10] = NCI Yeast Anticancer Drug Screen. Data for the cln2 rad14 strain (AID 165);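 note: 0% = growth equal to vehicle treated cultures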; details: S. cerevisiae cln2 rad14 strain, hits give high values
Method in brief: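 The screen exposed genetically defined yeast (cln2 rad14) to test compounds and scored growth inhibition relative to vehicle-treated controls.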

[11] = NCI Yeast Anticancer Drug Screen. Data for the bub3 strain (AID 167); details: S. cerevisiae bub3 mutant strain, hits give high values
Method in brief: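 Compounds were applied to a genetically altered yeast strain carrying a cell-cycle control defect. Growth inhibition was scored against vehicle-treated controls.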

[12] = NCI Yeast Anticancer Drug Screen. Data for the wt2 strain (AID 169);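 note: 0% = growth of vehicle-treated yeast cultures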; details: S. cerevisiae wt2 strain growth inhibition, hits give high values
Method in brief: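 Steps: yeast strain treated with compound; growth recorded; inhibition calculated relative to cultures given vehicle alone.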

[13] = NCI Yeast Anticancer Drug Screen. Data for the mlh1 strain (AID 171);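 note: 0% = growth of vehicle-treated control cultures of the same strain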; details: S. cerevisiae mlh1 strain growth inhibition, hits give high values
Method in brief: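 Yeast screen: mutant strain plus compound, growth scored against vehicle control wells.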

[14] = NCI Yeast Anticancer Drug Screen. Data for the sgs1 strain (AID 173);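 note: 0% = growth of vehicle-only control cultures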; details: S. cerevisiae sgs1 mutant, hits give high values
Method in brief: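 Inhibition of yeast growth served as the measure. The mutant strain was treated with each compound, and growth was normalised to cultures receiving vehicle alone.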

[15] = NCI Yeast Anticancer Drug Screen. Data for the mlh1 rad18 strain (AID 175); details: S. cerevisiae mlh1 rad18 strain growth inhibition, hits give high values
Method in brief: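 Compound-treated yeast growth, normalised to vehicle controls. Strain bears defined DNA repair mutations.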

[16] = NCI Yeast Anticancer Drug Screen. Data for the rad18 strain (AID 177); details: S. cerevisiae rad18 mutant growth inhibition, hits give high values
Method in brief: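 Inhibition values reflect reduced yeast growth compared with vehicle-treated controls, using a strain engineered with a DNA damage repair defect.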

[17] = at 5.0 µM (retest, dose inferred, filed as 0.5)
[18] = at 50.0 µM (retest, dose inferred, filed as 5.0)

Measured: growth inhibition

OCC(Cn1cncn1)(c1ccc(F)cc1F)n1cncn1 (stereo not drawn)
active: [3]; at 11.0 µM 86% | [3]; at 33.0 µM 92% | [3]; at 100.0 µM 94% | [5]; [18] 77% | [7]; at 3.7 µM 74% | [7]; at 11.0 µM 83% | [7]; at 33.0 µM 76% | [7]; at 100.0 µM 74% | [8]; [18] 78% | [10]; [18] 81% | [11]; [18] 84% | [11]; at 50.0 µM 71% | [14]; at 11.0 µM 72% | [14]; at 33.0 µM 72% | [14]; at 100.0 µM 70% | [15]; [18] 86%
inactive: [1]; at 1.2 µM 35% | [1]; at 3.7 µM 57% | [1]; at 11.0 µM 63% | [1]; at 33.0 µM 66% | [1]; at 100.0 µM 65% | [2]; at 1.2 µM 13% | [2]; at 3.7 µM 40% | [2]; at 11.0 µM 45% | [2]; at 33.0 µM 43% | [2]; at 100.0 µM 42% | [3]; at 1.2 µM 2% | [3]; at 3.7 µM 28% | [4]; at 1.2 µM 33% | [4]; at 3.7 µM 62% | [4]; at 11.0 µM 65% | [4]; at 33.0 µM 66% | [4]; at 100.0 µM 65% | [5]; at 1.2 µM 34% | [5]; at 3.7 µM 54% | [5]; [17] 55% | [5]; at 11.0 µM 59% | [5]; at 33.0 µM 59% | [5]; at 50.0 µM 61.8% | [5]; at 100.0 µM 60% | [6]; at 1.2 µM 27% | [6]; at 3.7 µM 45% | [6]; [17] 41% | [6]; at 11.0 µM 53% | [6]; at 33.0 µM 53% | [6]; [18] 61% | [6]; at 50.0 µM 44.2% | [6]; at 100.0 µM 52% | [7]; at 1.2 µM 57% | [8]; [17] 67% | [8]; at 50.0 µM 68.2% | [9]; at 1.2 µM 29% | [9]; at 3.7 µM 51% | [9]; at 11.0 µM 62% | [9]; at 33.0 µM 65% | [9]; at 100.0 µM 68% | [10]; [17] 22% | [10]; at 50.0 µM 63% | [11]; at 1.2 µM 27% | [11]; at 3.7 µM 54% | [11]; [17] 14% | [11]; at 11.0 µM 69% | [11]; at 33.0 µM 69% | [11]; at 100.0 µM 66% | [12]; at 1.2 µM 31% | [12]; at 3.7 µM 57% | [12]; at 11.0 µM 64% | [12]; at 33.0 µM 61% | [12]; at 100.0 µM 57% | [13]; at 1.2 µM 22% | [13]; at 3.7 µM 47% | [13]; at 11.0 µM 53% | [13]; at 33.0 µM 53% | [13]; at 100.0 µM 50% | [14]; at 1.2 µM 48% | [14]; at 3.7 µM 67% | [15]; [17] 31% | [15]; at 50.0 µM 57.5% | [16]; at 1.2 µM 41% | [16]; at 3.7 µM 60% | [16]; at 11.0 µM 67% | [16]; at 33.0 µM 65% | [16]; at 100.0 µM 65%
